Screening results from PubChem BioAssay.
ClpP mod: qHTS Assay for Activators of ClpP. ATP-dependent Clp protease proteolytic subunit (Bacillus subtilis (strain 168)), P80244. purified B. subtilis ClpP, FRET peptide cleavage, 20 min. Potency, µM (top dose mostly 57.5 µM), inactives show top-dose activity change, negative = active. actives 1.9% (n = 340,000); active = well fitted falling curve with a large enough effect; inconclusive = small, poorly fitted or top-dose-only effect; inactive = no such curve, though single readings can be large or run the other way; note: potency is the fitted concentration of half-maximal effect; the source files actives as falling curves though it sought activators and does not explain the sign; nearly all actives have a fitted effect of over 65% in size
Target sequence (P80244 whole entry, looked up): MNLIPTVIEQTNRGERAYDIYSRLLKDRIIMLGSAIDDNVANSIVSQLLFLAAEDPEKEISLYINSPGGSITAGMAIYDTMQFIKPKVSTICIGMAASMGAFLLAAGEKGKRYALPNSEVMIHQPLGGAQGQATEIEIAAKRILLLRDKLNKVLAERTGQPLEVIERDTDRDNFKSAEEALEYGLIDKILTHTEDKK
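FRET quenching reversal measured ClpP activation: 10 microg/mL B. subtilis ClpP at pH 8 with the FRET-FV decapeptide, read at 430 nm after 320 nm excitation. The 20-min minus 0-min signal was scaled between DMSO/no-enzyme wells and ADEP (5.8 microM final).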
DRD3 antagonist: antagonists of human D3 dopamine receptor; max response, negative = inhibition, %; actives 2.5% (n = 360,000); D3R cells, DiscoveRx beta-arrestin luminescence, antagonist mode; active compounds read low; P35462; in the data active = max response below about -50%; inconclusive = no clear call, values can overlap the other calls; note: % is set by controls: 0 for no effect and ±100 for the full control effect
Target sequence (P35462 whole entry, looked up): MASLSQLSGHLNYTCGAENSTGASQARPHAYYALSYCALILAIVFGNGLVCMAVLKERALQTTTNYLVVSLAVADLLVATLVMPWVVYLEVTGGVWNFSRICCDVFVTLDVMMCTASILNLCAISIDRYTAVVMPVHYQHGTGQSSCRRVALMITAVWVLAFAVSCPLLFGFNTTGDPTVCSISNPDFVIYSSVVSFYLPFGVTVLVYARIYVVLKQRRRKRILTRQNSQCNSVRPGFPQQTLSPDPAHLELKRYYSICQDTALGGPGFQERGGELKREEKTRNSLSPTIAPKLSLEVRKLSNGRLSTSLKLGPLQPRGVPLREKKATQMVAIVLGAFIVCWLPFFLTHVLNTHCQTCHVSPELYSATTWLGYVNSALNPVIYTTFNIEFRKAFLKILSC
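Cells expressing the human receptor were seeded at 1500 cells/well, incubated overnight at 37 degrees C in 5% CO2, then exposed to library compounds with dopamine controls for 90 minutes at 37 degrees C before luminescent detection.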
DT40 TDP1 CPT: growth inhibition of DT40 Tdp1-/-;hTDP1 cells with camptothecin (screen for TDP1 inhibitors) | actives 12% (n = 420,000) | Potency, µM (series often up to 46.2 µM), for the others: at the top dose activity change, negative = growth inhibition, usual class: inhibitors | AID 686979 | chicken DT40 Tdp1-/-;hTDP1 cells + 20 nM CPT, ATP luminescence, 48 h; note: potency is the fitted concentration of half-maximal effect; % is set by controls: 0 for no effect and ±100 for the full control effect; nearly all actives have a fitted effect of over 55% in size
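Chicken DT40 Tdp1-/- cells complemented with human TDP1, 400 cells/well, exposed to compounds plus 20 nM camptothecin for at least 48 h at 37 C; viability read as ATP content by CellTiter-Glo luminescence.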
TDP1 cell noCPT: qHTS for Inhibitors of human tyrosyl-DNA phosphodiesterase 1 (TDP1): qHTS in cells in absence of CPT; DT40 Tdp1-/- hTDP1 cells, no CPT, ATP luminescence, 48 h; Potency, µM (titrated, usually from 46.2 µM), inactives show at the top dose activity change, negative = growth inhibition, actives largely listed as inhibitors; actives 15% (n = 420,000); AID 686978, 2013; note: potency is the fitted concentration of half-maximal effect; % is set by controls: 0 for no effect and ±100 for the full control effect; nearly all actives have a fitted effect of over 55% in size
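Stably hTDP1-transfected Tdp1-null chicken DT40 cells were treated with library compounds minus camptothecin and grown for at least 48 hr at 37 °C, after which cellular ATP was quantified by luminescence.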
IL-1B inflam inh: inhibitors of inflammasome signaling (IL-1 beta secretion); THP-1 LPS/ATP IL-1B secretion, AlphaLISA, 16 h; active compounds read low; activity change, % at 57.5 µM; actives 4.7% (n = 360,000); AID 743279; in the data active = activity change below about -50%; inconclusive = mostly about -30% to -49%; note: % is set by controls: 0 for no effect and ±100 for the full control effect
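THP-1 cells pretreated 1 hr with compounds (up to 57.5 uM final), then stimulated with LPS (250 ng/mL final) plus ATP (1.25 mM final); secreted IL-1B measured by AlphaLISA after 16 hr, decreased signal indicating inhibition.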
D3 ag: agonists of human D3 dopamine receptor; P35462; D3R DiscoveRx beta-arrestin cells, luminescence, 90 min; max activation, %; actives 0.58% (n = 410,000); in the data active = max activation above about 30%; note: 0% is about no effect
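Agonist mode: compounds and dopamine controls were applied to plated cells for 90 min at 37 degrees C after an overnight attachment at 1500 cells/well. Luminescent read-out followed 30 - 60 minutes at room temperature with DiscoveRx detection reagent.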
* marks the source's active call; other numbers are inactive results; ? = inconclusive; nt = no result shown. An excerpt weighted towards active compounds, which were near 21% of everything screened. Unless noted, calls come from the whole dose curve; as a rule, active = well fitted inhibition curve with a large enough effect; inconclusive = small, poorly fitted or top-dose-only effect; inactive = flat fitted curve, though single readings scatter.

SMILES	ClpP mod	DRD3 antagonist	DT40 TDP1 CPT	TDP1 cell noCPT	IL-1B inflam inh	D3 ag
CCc1cccc(C)c1NC(=O)c1cc(S(=O)(=O)N2CCCCCC2)cn1C	0%	nt	?	?	nt	-2
CCS(=O)(=O)N1CCc2cc(C(=O)Nc3ccc(C)c(Cl)c3)ccc21	-2%	nt	18µM*	13µM*	nt	-13
CC(=O)c1ccc(Nc2nc(C(N)Cc3ccc(Cl)cc3)cs2)cc1 (centres undefined)	-25%	-21	18µM*	?	-54*	-9
O=C(NC(=O)c1cccc(F)c1)Nc1nc(-c2ccc(F)cc2)cc(C(F)(F)F)n1	nt	-20	-1%	-26%	-27	4
Cc1ccccc1CS(=O)(=O)c1cnc2ccccc2n1	-4%	?	?	29µM*	-119*	-5
CCN(C(=O)CN1C(=O)NC(c2ccccc2)(c2ccc(C)c(C)c2)C1=O)C1CCCCC1 (centres undefined)	0%	-11	16µM*	?	0	-2
O=C(Nc1ccc([N+](=O)[O-])cc1)Nc1ccc(Cl)cc1F	nt	-17	2.6µM*	1.6µM*	-93*	-5
N#Cc1ccc(NC(=O)COc2ccccc2C(=O)Nc2ccccc2)cc1	-9%	nt	11µM*	?	nt	nt
COCCNc1cc(C)nc2cc(-c3ccc(C)cc3)nn12	nt	9	2%	-9%	-7	2
COc1cccc(NC(=O)C(Cc2ccccc2)n2cccc2)c1 (centres undefined)	nt	11	-21%	-23%	-73*	9
C=CCOC(=O)c1[nH]c2c(c1C)C(=O)CC(c1cc(OC)c(OC)c(OC)c1)C2 (centres undefined)	5%	-4	21µM*	7.3µM*	?	7
C=CCn1c(NCc2ccc(OC)cc2O)nc2ccccc21	1%	9	?	?	?	-1
Oc1cccc2c3c(oc12)CCCC3	2%	15	12%	3%	24	-7
Cc1noc(C)c1COc1ccc(C(=O)N2CCCC(C(N)=O)C2)cc1 (centres undefined)	-2%	-14	-1%	9%	?	-6
Cc1ccc2nc(-c3cccc(-c4cccc(Cl)c4)c3)c(NCc3ccccc3)n2c1	3%	8	9.2µM*	?	0	5
CCc1ccc(N2CC(C(=O)N/N=C/c3cc([N+](=O)[O-])ccc3O)CC2=O)cc1 (centres undefined)	nt	-63*	?	?	165	-13
CCCCn1cc(S(=O)(=O)c2ccc(CC)cc2)c(=O)c2cc(F)c(N3CCOCC3)cc21	?	nt	?	18µM*	nt	-6
CC(OC(=O)CSCC(=O)Nc1ccc(Cl)cc1)C(=O)N(C)Cc1ccccc1 (centres undefined)	nt	-1	?	?	-5	-10
CCc1nccn1S(=O)(=O)c1cc(OC)ccc1OC	?	-1	-15%	-7%	34	-7
Cc1ccccc1OCCSc1nc2ccc(NC(=O)c3ccccc3)cc2s1	0%	nt	-70%	?	nt	-11
O=C1c2ccccc2/C(=C\C#Cc2ccccn2)N1c1ccccc1	-2%	60	?	?	-100*	21
CC(=O)c1ccc(N2CCN(C(=O)c3cc4c(C)nc5ccccc5c4o3)CC2)cc1	?	37	-10%	?	14	24
Cc1c(C(=O)NN2CCOCC2)oc2c1ccc1ccccc12	nt	-21	-16%	?	-71*	-11
Cc1cc(N2CCCC2=O)ccc1S(=O)(=O)Nc1c(C)nn(C)c1C	nt	9	?	9.2µM*	34	-8
O=C(/C=C/c1ccc(Br)cc1)NC1CCCCCC1	0%	-5	-13%	?	-11	3
SMILES	ClpP mod	DRD3 antagonist	DT40 TDP1 CPT	TDP1 cell noCPT	IL-1B inflam inh	D3 ag
C=C(C)COc1ccc(-c2n[nH]c(C)c2-c2ccc(Br)cc2)c(O)c1	-4%	-8	18µM*	?	-92*	1
O=C(NC1CCN(Cc2ccccc2)CC1)c1ccc(CS(=O)c2ccc(F)cc2)o1 (centres undefined)	-1%	?	-14%	-1%	-5	-12
CCCCOc1ccc(S(=O)(=O)NCc2csc(C)n2)cc1	0%	13	13µM*	23µM*	?	1
COc1ccc(/C=N/N(Cc2ccccc2)c2ccccc2)cc1O	0%	0	?	?	-86*	0
O=C1C=C(c2ccc3c(c2)OCO3)C[C@@H](c2ccc3c(c2)OCO3)C1	-6%	-16	-9%	-23%	11	-1
COc1ccccc1NS(=O)(=O)c1cccc(NC(=O)c2cc3ccccc3oc2=O)c1	nt	4	?	18µM*	22	-8
COc1ccc(C(C(=O)NCC2CCCO2)N(C(=O)CNC(=O)c2cccs2)c2ccc(C(C)=O)cc2)cc1OC (centres undefined)	nt	6	10%	3%	-10	8
O=C(NCC1CCCO1)c1ccc(Br)s1 (centres undefined)	0%	2	7%	4%	0	1
Cn1cccc1CC(=O)NNC(=S)NC(=O)c1ccc(F)cc1	0%	-6	?	?	45	-1
COc1ccc(OC)c(N(CC(=O)NCCSC2CCCCC2)S(=O)(=O)c2ccccc2)c1	1%	19	?	?	9	1
COc1ccc(CNc2ncnc3ccc(-c4cccc(NS(C)(=O)=O)c4)cc23)c(OC)c1	nt	nt	18µM*	15µM*	nt	nt
COC(=O)NC(=S)Nc1ccc(Oc2ccc(Cl)cc2Cl)c(Cl)c1	-2%	-65*	9.2µM*	4.6µM*	48	-16
COc1ccc(CN2CCN(Cc3nc4ccccc4s3)CC2CCO)c(C)c1C (centres undefined)	0%	0	?	15µM*	?	-9
Cc1ccc(Sc2c(C)nn(C(C)(C)C)c2OC(=O)CC(C)C)cc1	-2%	nt	?	?	nt	-8
COC(=O)[C@@H]1CCCN1C(=O)c1c(OC)cc(=O)n2c1CCN(Cc1ccc(C)o1)CC2	nt	nt	4%	-14%	nt	nt
CCC(=O)N1CCc2cc(S(=O)(=O)NC(C(=O)NCCc3ccc(OC)c(OC)c3)C(C)C)ccc21 (centres undefined)	-1%	nt	-5%	-4%	nt	-15
COc1ccc(Cl)cc1NC(=O)CCc1nnc2ccc(N3CCC4(CC3)OCCO4)nn12	nt	5	-8%	-29%	5	-9
Cc1csc(NC(=O)CSC2=NS(=O)(=O)c3cc(F)ccc3N2)n1	-23%	0	-1%	-10%	3	5
